# Compound activity as filed in PubChem BioAssay.
# ROS inducer = ROS inducers in U2OS cancer cells, primary screen, cell-based, H2DCF-DA fluorescence | U2OS ROS induction | ROS induction (% of piperlongumine), % at 10 µM | 46,000 compounds, 2% hits; in the data active = ROS induction above about 79%, passing the limit was not always enough
# Hits are given with their value; i = inactive. The sample as a whole holds a higher share of hits than the screen did.
SMILES,ROS inducer
CC(=O)Nc1ccc(NC(=O)CCSc2ccccc2)cc1,i
Cc1noc(C)c1NC(=O)N(C)C[C@H]1Oc2ccc(N(C)C)cc2C(=O)N([C@@H](C)CO)C[C@H]1C,i
Cc1ccc(NC(=O)CSc2nnc(-c3ccc(C(C)(C)C)cc3)o2)c(C)c1,i
COc1ccc(CN(C)C[C@H]2Oc3ccc(NS(=O)(=O)c4cccs4)cc3C(=O)N([C@@H](C)CO)C[C@H]2C)cc1,i
O=C(NCCc1ccccc1)c1ccc2c(c1)N(Cc1ccccc1)C(=O)CS2,i
CCOC(=O)CSc1sc(C(=O)OCC)c2c1S(=O)(=O)N(C)c1ccccc1-2,112
O=C(N1CCOCC1)[C@@]1(CCS(=O)(=O)c2ccccc2)N=C(c2ccc(OCCCO)cc2)O[C@H]1c1ccccc1,i
Cc1cc(C)c2c(n1)sc1c(=O)n(Cc3ccccc3Cl)nnc12,81
COC(=O)CN(C(=O)c1cc2ccccc2oc1=O)c1ccc(Br)cc1,i
O=C(CCCCCC(=O)Nc1ccccc1O)N/N=C/c1cc(F)ccc1O,i
COc1ccccc1NC(=O)c1ccccc1NC(=O)CCc1ccccc1,i
C[C@H](CO)N1C[C@H](C)[C@H](CN(C)Cc2ccc(Oc3ccccc3)cc2)Oc2ccc(NC(=O)CCN3CCOCC3)cc2CC1=O,i
COCCOC(=O)N1C(=O)[C@@]2(c3ccccc31)[C@H](c1ccccc1OCCO)N1[C@H](c3ccccc3)[C@H](c3ccccc3)OC(=O)[C@H]1[C@@H]2C(=O)N1CCCCCCC1,103
C[C@H]1CN([C@@H](C)CO)C(=O)c2cc(NC(=O)Nc3ccc(C(F)(F)F)cc3)ccc2O[C@@H]1CN(C)C(=O)Nc1ccc2c(c1)OCO2,i
COc1cccc(C(=O)Nc2ccc(NC(=O)C3CCCCC3C(=O)O)cc2)c1 (stereo unspecified),i
COC(=O)c1c(NC(=O)Nc2ccccc2)sc2c1CCCC2,i
CC(C)NC(=O)Nc1ccc2c(c1)CC(=O)N([C@H](C)CO)C[C@H](C)[C@H](CN(C)Cc1ccncc1)O2,113
COC(=O)C(CC#Cc1ccc2c(c1)[C@]1(C(=O)N2)[C@H](C(=O)N2CCCCCCC2)[C@H]2C(=O)O[C@H](c3ccccc3)[C@H](c3ccccc3)N2[C@@H]1c1ccccc1OCCO)C(=O)OC,i
C[C@H](CO)N1C[C@H](C)[C@H](CN(C)Cc2ccc(-c3ccccc3)cc2)Oc2ccc(NC(=O)CCCN(C)C)cc2C1=O,i
O=C(c1ccccc1)N1Cc2ccccc2[C@H]2OC(c3ccc(OCCCO)cc3)=N[C@@]2(CCS(=O)(=O)c2ccccc2)C1=O,100
C[C@H](CO)N1C[C@H](C)[C@@H](CN(C)Cc2ccc(C(=O)O)cc2)Oc2c(NC(=O)c3ccc(-c4nccs4)cc3)cccc2C1=O,i
COc1ccc(OC)c(N(CC(=O)Nc2cccc(Cl)c2Cl)S(C)(=O)=O)c1,i
COCCOC(=O)N1C(=O)[C@@]2(c3ccccc31)[C@H](C(=O)NC[C@H](O)c1ccccc1)[C@H]1C(=O)O[C@H](c3ccccc3)[C@H](c3ccccc3)N1[C@@H]2c1ccc(OCCO)cc1,84
COc1ccccc1NC(=O)CSc1nnnn1-c1cccc(C)c1C,i
O=C(CCCCC(=O)N/N=C/c1ccc(O)c(O)c1O)NO,i
SMILES,ROS inducer
COc1ccc(OCC(=O)Nc2cccc(-c3cnc4ccccc4n3)c2)cc1,i
C[C@@H]1CN([C@@H](C)CO)C(=O)Cc2cc(NC(=O)Cn3cnnn3)ccc2O[C@@H]1CN(C)Cc1ccncc1,i
COc1ccc([Si](C)(C)[C@H]2[C@H](CCO)O[C@@]3(C(=O)N(Cc4ccc(N5CCCCC5=O)cc4)c4ccccc43)[C@@H]2C)cc1,i
COc1ccc(S(=O)(=O)N(C)C[C@@H]2Oc3c(NC(=O)c4cnccn4)cccc3C(=O)N([C@@H](C)CO)C[C@H]2C)cc1,i
Cc1ccc(CN2C(=O)CCC2C(=O)NC(C)C)cc1 (stereo unspecified),i
COCCOC(=O)N1C(=O)[C@@]2(c3cc(C#Cc4ccc(OC)cc4)ccc31)[C@H](C(=O)N1CCc3cc(OC)c(OC)cc3C1)[C@H]1C(=O)O[C@H](c3ccccc3)[C@H](c3ccccc3)N1[C@@H]2c1ccccc1OCCO,i
